Test results taken from PubChem BioAssay (NCI).
This is part of a sample that, as a whole, favours compounds with a hit. Of some 83,000 tested, about 20% had one in any assay.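 In brief: 96-well plates, 48 h treatment, single concentration, percent growth endpoint.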 Unmarked numbers belong to inactive results. The source made the active and inactive calls. The calls were made as follows: active = growth percent below 10; inactive = the rest.

Key:
Assay in all cases: NCI-60 one-dose screen, 48 h (100 = growth as untreated, 0 = no growth, -100 = all killed)
Conditions in all cases: 10 µM unless noted
T-47D breast = test system: T-47D breast
BT-549 breast = test system: BT-549 breast
MDA-MB-435 melanoma = test system: MDA-MB-435 melanoma
SW-620 colon = test system: SW-620 colon
MCF7 breast = test system: MCF7 breast
HCT-116 colon = test system: HCT-116 colon
HCC-2998 colon = test system: HCC-2998 colon
KM12 colon = test system: KM12 colon

SMILES | growth (T-47D breast) | growth (BT-549 breast) | growth (MDA-MB-435 melanoma) | growth (SW-620 colon) | growth (MCF7 breast) | growth (HCT-116 colon) | growth (HCC-2998 colon) | growth (KM12 colon)
CC1CC2Oc3ccc(Cl)cc3C(=O)N2O1 (centres undefined) | 104% | 105% | 105% | 99.2% | 112% | 107% | 97.5% | 107%
COc1cc(Cn2ncc3ccc(NC(=O)c4cc5ccccc5oc4=N)cc32)cc(OC)c1OC | 39.6% | 43.6% | -16.1% (active) | 43.5% | 25% | 26.6% | 85% | 32.5%
CC1(c2ccccc2)NC(=O)N(NC(=O)CSc2nc(-c3cccs3)nc3ccccc23)C1=O (centres undefined) | 95.9% | 110% | 103% | 109% | 106% | 93.6% | 98.4% | 103%
Cn1c(-c2c(N)n(Cc3cccnc3)c3nc(C#N)c(C#N)nc23)nc2ccccc21 | 92.1% | 115% | 89.3% | 95.3% | 103% | 44.5% | 100% | 82.8%
CN(C)CCCn1c(=O)c2ccccc2c2ccccc21 | 87.9% | 103% | 89% | 42.8% | 58.4% | 26.5% | 68.2% | 75.8%
CC(=O)[C@@H]1CC[C@]2(COS(=O)(=O)c3ccc(C)cc3)CC[C@]3(C)[C@H](CC[C@@H]4[C@@]5(C)CCCNC(C)(C)[C@@H]5CC[C@]43C)[C@@H]12 | 49.7% | 82.6% | 52.2% | 9.71% (active) | 58.2% | 32.8% | 26.6% | 52.3%
COc1cc(/C=N/n2c(CN3CCOCC3)nc3ccccc3c2=O)cc(OC)c1OC | 94.4% | 103% | 102% | 106% | 99.4% | 94.5% | 104% | 101%
CN1CCN(CCCOc2ccc3nc(Nc4ccc(F)c(F)c4)ccc3c2)CC1 | 14.6% | 79.9% | -72.3% (active) | -32.2% (active) | 11.8% | 5.76% (active) | -24.6% (active) | 11.8%
COc1cc2c(cc1-c1c(C)noc1C)ncc1nc(C3CCC(F)(F)CC3)n(C3CCC(OC(F)F)CC3)c12 (centres undefined) | 22.5% | 79.2% | 55.2% | 75.1% | 26.2% | 53.9% | 52.1% | 51.4%
C=C(C)[C@@H]1CC[C@]2(C)[C@H](CC=C3[C@@H]4CC(C)(C)CC[C@]4(C(N)=O)CC[C@]32C)[C@@]1(C)CCC#N | 10.4% | 17.7% | 17.7% | 22.1% | 6.71% (active) | 9.92% (active) | 44.7% | 20.7%
C[C@@H]1N=C(c2ccc3ccccc3n2)Nc2nc3ccccn3c2C1=O | 90.2% | 88.8% | 104% | 99% | 76.7% | 95.5% | 101% | 95.3%
CCCCCCN(CCCCCC)c1ccc(/C=C2/SC(=O)N(c3nc(N4CCCC4)nc(N4CCCC4)n3)C2=O)c(C)c1 | 63.6% | 88.1% | 75.5% | 73.2% | 54.8% | 45.5% | 41.7% | 52.9%
COc1cc(/C=C/C(=O)c2c(C)nc3ccccc3c2C)ccc1OCCCN1CCN(C(=O)c2ccco2)CC1 | 67.7% | 86.3% | 61.6% | 68.3% | 75.4% | 76.6% | 46.5% | 98%
O=c1c2cc(F)ccc2sc2c(Nc3cccnc3)nc3ccccc3c12 | 84.7% | 98.7% | 99.1% | 85.6% | 55.1% | 61.5% | 94.1% | 89.2%
Cc1ccc(-n2nc3c(c(C#N)c2=O)CC(c2ccccc2Cl)C([N+](=O)[O-])=C3O)cc1 (centres undefined) | 73.4% | 103% | 102% | 109% | 94% | 63.8% | 113% | 106%
COc1ccc(NC(=O)c2nc(-c3cc(OC)c(OC)c(OC)c3)n(-c3cccc4ccccc34)n2)cc1OC | 50.3% | 46.3% | 47.4% | 61.5% | 26.2% | 25.9% | 47.4% | 41.3%
Cc1ccc(Cc2cnc(NC(=O)c3ccc4noc(-c5ccccc5)c4c3)s2)cc1 | 78.7% | 99.6% | 85.8% | 89.1% | 69.8% | 86.7% | 99.7% | 91.3%
COc1cccc(-c2nn(-c3ccccc3)cc2-c2ccnc(NCCCNC(=O)c3ccc(F)cc3)c2)c1 | -0.248% (active) | 29.8% | -16.7% (active) | 33% | 18.6% | 13.1% | 40.2% | 18.7%
Cc1cc(NCc2cc(Nc3ccnc4cc(Cl)ccc34)ccc2F)nc(N2CCOCC2)n1 | -54.8% (active) | 75.3% | -18.4% (active) | 32.5% | 6.18% (active) | 2.23% (active) | 55.8% | 44%
O=C(NCCNc1cc(-c2cn(-c3ccccc3)nc2-c2cccc(O)c2)ccn1)Nc1ccccc1 | 45.9% | 52.9% | 93% | 84.5% | 78.4% | 53.2% | 92.5% | 89.2%
N#C/C(=C/C=C/c1cccc(Cl)c1)S(=O)c1ccccc1 (centres undefined) | -47.2% (active) | -69.3% (active) | -35.4% (active) | -58.9% (active) | -52.5% (active) | -86.3% (active) | -88.7% (active) | -47.7% (active)
CC(=O)O[C@]1(C(C)=O)CCC2C3C[C@H](C)C4=CC(=O)CC[C@]4(C)C3CC[C@@]21C (some centres undefined) | 95.3% | 63.6% | 104% | 112% | 90.1% | 83.6% | 106% | 103%
Nc1cc2c3c(cccc3c1)C(=O)N(CCN1CCCC1)C2=O | 18% | 74.7% | 48.7% | 20.3% | 6.93% (active) | 17.4% | 44.1% | 34.7%
COc1cc(/C=C/C(=O)c2ccc(Nc3nc(Nc4ccc(F)cc4)nc(Nc4ccc(Cl)cc4)n3)cc2)cc(OC)c1OC | 61.9% | 54.8% | 69.3% | 35.3% | 28.5% | 22.9% | -1.48% (active) | 56%
CC1SC(c2ccc(OCc3ccccc3)cc2)N(NC(=O)C(O)(c2ccccc2)c2ccccc2)C1=O (centres undefined) | 25.8% | 92.9% | 57.7% | 69.7% | 35.7% | 39.6% | 79.9% | 34.2%
CN(C)CC1=NC2SC=C(c3ccccc3)C2C(=O)N1CC#N (centres undefined) | 86.8% | 118% | 95.3% | 104% | 121% | 103% | 97.5% | 101%
CC1=C([Se]CC(OC(=O)CC[Se]c2ccccc2)C(=O)NCCCCCC(=O)OCc2ccccc2)C(=O)c2ccccc2C1=O (centres undefined) | 56% | 39.9% | 20% | 104% | 30.2% | -3.51% (active) | 72% | 9.71% (active)
O=C(Nc1cccc2c(O)c(N=Nc3ccc(S(=O)(=O)Nc4nccs4)cc3)cc(N=Nc3ccc(S(=O)(=O)Nc4nccs4)cc3)c12)C(Cl)Cl | 88.3% | 87.3% | 106% | 42% | 57.8% | 71.8% | 107% | 59%
